Shown are actives, neighbours in structure and some others; about 9.5% of the full set was active somewhere.
Tau FP inhib = qHTS for Inhibitors of Tau Fibril Formation, Fluorescence Polarization | K18 P301L tau heparin fibrillization, Alexa594 FP, 6 h | Potency, µM (titrated, usually from 57.7 µM), usual class: inhibitors | hit rate 0.39% among 280,000 | Microtubule-associated protein tau (Homo sapiens), P10636; also: nearly all actives have a fitted effect of over 55% in size
Target sequence (P10636 561-689 P618L limits assumed): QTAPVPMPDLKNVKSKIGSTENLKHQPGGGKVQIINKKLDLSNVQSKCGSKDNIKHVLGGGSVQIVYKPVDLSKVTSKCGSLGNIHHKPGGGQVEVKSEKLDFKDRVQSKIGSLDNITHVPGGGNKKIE
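FP of Alexa 594-tau after heparin (20 uM) induction. Substrate: human K18 P301L, 15 uM unlabeled, 0.24 uM labeled. Buffer 100 mM sodium acetate pH 7. 6 hr, 37 C.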
NPSR antag = qHTS Assay for Antagonists of the Neuropeptide S Receptor: cAMP Signal Transduction; AID 1461, 2008; Q6W5P4; Potency, µM (doses to about 38.3 µM), usual class: inhibitors; hit rate 1% among 220,000; CHO-NPSR cells, cAMP TR-FRET, antagonist mode; also: nearly all actives have a fitted effect of over 50% in size
Tau ThT inhib = qHTS for Inhibitors of Tau Fibril Formation, Thioflavin T Binding; AID 1460, 2008; recombinant tau K18 P301L, heparin-induced fibrillization, ThT fluorescence; Microtubule-associated protein tau (Homo sapiens), P10636; Potency, µM (doses to about 57.4 µM), actives largely listed as inhibitors; hit rate 2.1% among 270,000; also: nearly all actives have a fitted effect of over 55% in size
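In this qHTS, human K18 P301L tau is incubated with compound and heparin for 6 hr at 37 C, and Thioflavin T fluorescence then reports fibril load.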
HPGD inh = qHTS Assay for Inhibitors of HPGD (15-Hydroxyprostaglandin Dehydrogenase). purified HPGD, NADH fluorescence kinetic, PGE2 substrate. Potency, µM, actives largely listed as inhibitors. hit rate 4.3% among 150,000. AID 894, 2007; active = well fitted inhibition curve with a large enough effect, not every such curve was filed as active; inconclusive = small, poorly fitted or top-dose-only effect, or another doubt; inactive = no such curve, though single readings can be large or run the other way
Target sequence (P15428 whole entry, looked up): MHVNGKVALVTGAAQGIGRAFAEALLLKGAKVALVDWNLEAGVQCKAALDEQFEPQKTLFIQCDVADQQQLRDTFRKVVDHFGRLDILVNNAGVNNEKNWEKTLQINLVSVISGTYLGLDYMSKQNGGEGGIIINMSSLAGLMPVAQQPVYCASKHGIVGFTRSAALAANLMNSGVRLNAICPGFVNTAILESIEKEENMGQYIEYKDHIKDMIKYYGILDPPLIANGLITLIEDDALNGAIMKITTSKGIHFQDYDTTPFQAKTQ
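20 nM HPGD preincubated 15 min at room temperature with compound in 50 mM Tris-HCl pH 8, 0.01% Tween 20. Started with 1 mM NAD+ and 30 uM prostaglandin E2; NADH fluorescence (360/450 nm) read 5 times over 30-s intervals, last minus first.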
ALDH1A1 inh = qHTS Assay for Inhibitors of Aldehyde Dehydrogenase 1 (ALDH1A1). Aldehyde dehydrogenase 1A1 (Homo sapiens), P00352. AID 1030, 2008. Potency, µM (highest dose often 75.3 µM), actives largely listed as inhibitors. hit rate 7.3% among 220,000. Purified ALDH1A1, NADH fluorescence, propionaldehyde substrate; active = well fitted inhibition curve with a large enough effect, not every such curve was filed as active; inconclusive = small, poorly fitted or top-dose-only effect, or another doubt; inactive = no such curve, though single readings can be large or run the other way
Tau fluor counter = Counterscreen qHTS for Inhibitors of Tau Fibril Formation, Fluorescence Polarization. tau K18 P301L (four-repeat tau fragment) Alexa594 fluorescence, heparin fibrillization. hit rate 0.93% among 280,000. Potency, µM (top dose mostly 57.7 µM); also: nearly all actives have a fitted effect of over 55% in size
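Human K18 P301L tau (15 uM unlabeled plus 0.24 uM Alexa 594-labeled, final) in 100 mM sodium acetate pH 7 was mixed with compound and 20 uM heparin and incubated 6 hr at 37 C.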
Each line names hits and unclear results; the compound was inactive in the other large screens; [ ] = another dose, or the depositor's remark. Unless noted, calls follow the shape of the dose curve; as a rule, active = well fitted curve in the direction sought with a large enough effect; inconclusive = small, poorly fitted or top-dose-only effect, or another doubt; inactive = no such curve, though single readings can be large; an effect the other way counts as inactive or inconclusive.

CCOc1ccc(-c2nc(CNC(=O)NC3CCCCC3)c(C)o2)cc1	none (no result: NPSR antag, HPGD inh, ALDH1A1 inh)
N[C@@H](Cc1ccccc1)c1nnc(SCc2ccccc2Cl)o1	HPGD inh 28µM, ALDH1A1 inh inconclusive
COc1cc(-c2nc(Cn3nnc(C(=O)Nc4ccccc4C)c3C)c(C)o2)cc(OC)c1OC	none (no result: NPSR antag, HPGD inh, ALDH1A1 inh)
CCOC(=O)c1c(NC(=O)CNCCOC)sc2c1CCCC2	Tau ThT inhib inconclusive, ALDH1A1 inh 25µM
CCOC(=O)Nc1ccc2c(c1)Sc1ccccc1N2C(=O)CCN1CCOCC1	none
COc1cc2[nH]c(=O)n(CCCCCC(=O)NCCc3c[nH]c4ccccc34)c(=O)c2cc1OC	Tau ThT inhib inconclusive
Cc1ccc(-n2c(Cn3nc(C(F)F)cc3C(F)F)n[nH]c2=S)cc1	none
COc1ccc(C(=S)N2CCN(c3cccc(Cl)c3)CC2)c(OC)c1	ALDH1A1 inh 20µM (no result: HPGD inh)
Cc1c(CN(C)C(=O)c2sc3cc(Cl)ccc3c2Cl)cnn1C	Tau ThT inhib inconclusive, HPGD inh 20µM, ALDH1A1 inh inconclusive
Cc1c(C)n(Cc2ccccc2)c2ccc(C(=O)N3CCN(c4ccc(F)cc4)CC3)cc12	none (no result: NPSR antag, HPGD inh, ALDH1A1 inh)
Cc1ccc(C)c(NC(=O)/C(C#N)=C/c2ccc(Sc3nncn3C)c([N+](=O)[O-])c2)c1	none
O=C(C(=S)N1CCOCC1)c1c[nH]c2ccccc12	ALDH1A1 inh 3.2µM (no result: HPGD inh)
C=CCOc1ccc2c(c1)C(=NO)c1cc(OCC=C)ccc1-2	Tau FP inhib inconclusive, Tau ThT inhib 7.9µM, Tau fluor counter inconclusive
CN1CCN(c2nc(-c3ccccc3)ncc2S(=O)(=O)c2ccccc2)CC1	ALDH1A1 inh 14.1µM (no result: HPGD inh)
Cc1nc(N2CCCCC2)c2c(C)c(C(=O)Nc3ccccc3C(F)(F)F)sc2n1	ALDH1A1 inh inconclusive (no result: HPGD inh)
C=CCOc1ccc(/C=C/C(C)=N\O)cc1	none (no result: HPGD inh)
O=C(CSc1nnc(-c2ccccn2)n1Cc1ccco1)c1ccc(Cl)cc1	NPSR antag inconclusive, Tau ThT inhib inconclusive, HPGD inh inconclusive, ALDH1A1 inh 20µM
COc1cc(NC(=O)C2CCCO2)c(OC)cc1NC(=O)c1ccccc1 (centres undefined)	none
c1nnc2c3c4c(sc3ncn12)CCCC4	none
COc1ccc(C(=O)c2ccc(N3CCOCC3)cc2)c(OC)c1	Tau ThT inhib inconclusive, ALDH1A1 inh 1.12µM (no result: HPGD inh)
c1ccc(-c2nn3c(Cn4cnc5ccccc54)nnc3s2)cc1	HPGD inh 4.47µM, ALDH1A1 inh 2.24µM
CN(C)c1cccc(O)c1	ALDH1A1 inh 8.91µM (no result: Tau FP inhib, NPSR antag, Tau ThT inhib, Tau fluor counter)
N#C/C(=C\c1c(Oc2ccc(F)cc2)nc2ccccn2c1=O)c1nc2ccccc2s1	Tau FP inhib inconclusive, Tau ThT inhib inconclusive (no result: NPSR antag, HPGD inh, ALDH1A1 inh)
COC(=O)CSc1ncnc2c1sc1nc3c(cc12)COC(C)(C)C3	ALDH1A1 inh 1.4µM (no result: HPGD inh)
CCCc1cc(-c2n[nH]c(=S)n2C(C)c2ccccc2)cs1 (centres undefined)	Tau ThT inhib inconclusive, HPGD inh 13µM, ALDH1A1 inh inconclusive

Assay outcomes from PubChem.
